Hits are enriched below; roughly 3.7% of the tested compounds scored in any of these assays.
ATXN viability = cell viability loss in ATXN counter-screen. S2 cells (HEK-293 line with an ATXN2-luciferase reporter) viability, CellTiter-Fluor protease fluorescence, 24 h. Potency, µM (highest dose often 56.7 µM), usual class: cytotoxic. hit rate 0.49% among 400,000. AID 651635; further: nearly all actives have a fitted effect of over 40% in size
ATXN2 expr inh = ATXN2 expression inhibition | AID 1745845 | HEK-293 ATXN2-luciferase reporter, luminescence, 24 h | Potency, µM (titrated, usually from 57 µM), inactives show at the highest dose activity change, negative = inhibition, hits mostly inhibitors | hit rate 0.72% among 360,000; further: on the % scale 0 is the no-effect control and ±100 the full control effect; nearly all actives have a fitted effect of over 55% in size
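ATXN2-luciferase reporter cells (luciferase flanked by upstream and downstream ATXN2 gene portions) were treated 24 h at 37 °C with compounds at up to 57 uM. SteadyGlo luminescence gave expression; GF-AFC fluorescence gave viability.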
TGFb inhibitor = TGF-b pathway inhibition | HepG2 CAGA-GFP TGF-b/SMAD3 reporter, GFP fluorescence, 18 h; TGF-beta stimulated, 500 pg/mL final | Potency, µM (top dose mostly 46.1 µM), for the others: top-dose activity, negative = inhibition, actives largely listed as inhibitors | hit rate 1.2% among 410,000; further: on the % scale 0 is the no-effect control and ±100 the full control effect; nearly all actives have a fitted effect of over 65% in size
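Cell-based qHTS in HEPG2 carrying a CAGA-GFP Smad reporter; compounds added before 500 pg/mL final TGF-beta, 18 h incubation at 37 degrees C, GFP fluorescence quantified per cell by imaging cytometry.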
GLP-1R agonist = activates the human GLP-1 receptor | hit rate 0.007% among 380,000 | AID 624172 | P43220 | HEK293 GLP-1R CRE-luciferase, luminescence, 4-6 h; cells express a hypersensitive GLP-1R form | Potency, µM (doses to about 45.6 µM), without a hit: at the top dose activation, usual class: activators; further: % of control where 0% means no effect
Target sequence (P43220 whole entry, looked up): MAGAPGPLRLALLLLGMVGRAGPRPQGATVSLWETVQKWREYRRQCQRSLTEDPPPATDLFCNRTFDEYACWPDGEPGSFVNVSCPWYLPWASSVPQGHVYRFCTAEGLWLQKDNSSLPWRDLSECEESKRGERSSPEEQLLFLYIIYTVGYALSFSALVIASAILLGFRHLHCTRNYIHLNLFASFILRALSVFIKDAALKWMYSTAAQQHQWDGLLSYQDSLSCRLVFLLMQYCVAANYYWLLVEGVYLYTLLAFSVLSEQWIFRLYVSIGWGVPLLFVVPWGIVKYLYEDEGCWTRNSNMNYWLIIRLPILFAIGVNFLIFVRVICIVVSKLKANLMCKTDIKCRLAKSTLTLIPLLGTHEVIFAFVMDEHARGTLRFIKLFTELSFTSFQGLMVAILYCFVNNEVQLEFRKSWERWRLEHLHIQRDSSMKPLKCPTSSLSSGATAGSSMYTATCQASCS
GLP-1R inv ag = inverse agonists of human GLP-1 receptor; HEK293 GLP-1R CRE-luciferase, luminescence, 24 h; GLP-1R form is constitutively active; Potency, µM (highest dose often 38.3 µM), for inactives: at the top dose activity change, negative = inhibition, usual class: inhibitors; hit rate 1.6% among 410,000; AID 624417; further: on the % scale 0 is the no-effect control and ±100 the full control effect; nearly all actives have a fitted effect of over 55% in size
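Assay principle: reduced luminescence from a cAMP-responsive reporter in HEK293 cells co-expressing a constitutively active GLP-1R. Conditions: 24 hr compound incubation, 37 deg C, 5% CO2.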
HepG2 tox-1 = counter-screen for TGF-b inhibitors: cytotoxicity in HepG2 cells; Potency, µM (doses to about 46.1 µM), without a hit: top-dose activity change, negative = cytotoxicity, most hits filed as cytotoxic; hit rate 0.76% among 410,000; HepG2 CAGA-GFP viability, ATP luminescence, 18 h
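CellTiter-Glo luminescence gave cytotoxicity after 18 hours at 37 degrees C. The cells were HepG2 CAGA-GFP in 1% FBS DMEM, stimulated with 500 pg/mL TGF-beta after compound addition. %Activity was normalised to no-cell wells (complete cell-killing) and DMSO (no toxicity), and curves were fitted and classified.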
TGFb CAGA inh = TGF-b pathway inhibition, cherry-pick retest; AID 720534; HepG2 CAGA-GFP TGF-b reporter, GFP fluorescence, 18 h; cells stimulated with TGF-beta, 500 pg/mL; Potency, µM (top dose mostly 46.1 µM), for the others: at the highest dose activity, negative = inhibition, usual class: inhibitors; shares compounds with TGFb inhibitor; hit rate 63% among 1,600; further: on the % scale 0 is the no-effect control and ±100 the full control effect; nearly all actives have a fitted effect of over 65% in size
HepG2 tox-2 = toxic to HepG2 cells in TGF-b counterscreen; shares compounds with TGFb inhibitor; hit rate 27% among 1,600; Potency, µM (series often up to 46.1 µM), for inactives: at the top dose activity, negative = cytotoxicity, most hits filed as inhibitors; HepG2 CAGA-GFP viability, ATP luminescence, 18 h; cells stimulated with TGF-beta, 500 pg/mL; further: on the % scale 0 is the no-effect control and ±100 the full control effect; nearly all actives have a fitted effect of over 70% in size
TGFb CCL64 inh = orthogonal confirmation of TGF-b inhibitors in CCL64 cells; shares compounds with TGFb inhibitor; CCL64 CAGA-GFP reporter, TGF-b stimulated, GFP fluorescence, 18 h; Potency, µM (series often up to 46.1 µM), for the others: at the top dose activity, negative = inhibition, hits mostly inhibitors; hit rate 41% among 1,600; AID 720536; further: nearly all actives have a fitted effect of over 65% in size
TGFb COP inh = TGF-b inhibition validated with COP promoter; shares compounds with TGFb inhibitor; HepG2 COP-GFP TGF-b reporter, GFP fluorescence, 18 h; cells stimulated by added recombinant TGF-beta; Potency, µM (doses to about 46.1 µM), inactives show top-dose activity, negative = inhibition, actives largely listed as inhibitors; hit rate 3% among 1,600; AID 720537; further: nearly all actives have a fitted effect of over 70% in size
* = called active by the depositor; [ ] = dose if it differs, or a comment. The call rests on the fitted dose curve; in most records, active means well fitted curve in the direction sought with a large enough effect; inconclusive means small, poorly fitted or top-dose-only effect, or another doubt; inactive means no such curve, though single readings can be large; an effect the other way counts as inactive or inconclusive. Potency means the concentration at half of the fitted maximal effect.

What do the screens show for `CN(C)CCCN(C(=O)CCOc1ccccc1)c1nc2ccc(F)cc2s1`?
ATXN viability: inconclusive; TGFb inhibitor: 3.5µM*; GLP-1R agonist: -11%; GLP-1R inv ag: inconclusive; HepG2 tox-1: -125%; TGFb CAGA inh: 15µM*; HepG2 tox-2: inconclusive; TGFb CCL64 inh: 8.2µM*; TGFb COP inh: inconclusive

Results for S=C(c1cn(Cc2ccccc2)c2ccccc12)N1CCOCC1 ?
ATXN viability: inactive; ATXN2 expr inh: -25%[11.3 µM]; TGFb inhibitor: 44%; GLP-1R agonist: 5%; GLP-1R inv ag: inconclusive; HepG2 tox-1: 20%

Results for CC(=O)c1cccc(N=c2scc(-c3ccc(S(=O)(=O)N4CCOCC4)cc3)n2CCO)c1 ?
ATXN viability: inactive; ATXN2 expr inh: -38%; TGFb inhibitor: inconclusive; GLP-1R agonist: 1%; GLP-1R inv ag: 0%; HepG2 tox-1: -37%; TGFb CAGA inh: 1%; HepG2 tox-2: -29%; TGFb CCL64 inh: inconclusive; TGFb COP inh: 8%

Results for CCn1c(CCCOc2ccc(Cl)cc2Cl)nnc1SCC(=O)Nc1cc(F)ccc1C ?
ATXN viability: inactive; ATXN2 expr inh: 1%; TGFb inhibitor: 13µM*; GLP-1R agonist: 11%; GLP-1R inv ag: 11µM*; HepG2 tox-1: 4%; TGFb CAGA inh: 13µM*; HepG2 tox-2: inconclusive; TGFb CCL64 inh: -16%; TGFb COP inh: -9%

Results for CCCOc1ccc(C(=O)CCN2CCN(C(=O)OCC)CC2)cc1 ?
ATXN viability: inconclusive; ATXN2 expr inh: inconclusive; TGFb inhibitor: 16µM*; GLP-1R agonist: 7%; GLP-1R inv ag: inconclusive; HepG2 tox-1: -45%; TGFb CAGA inh: 8.2µM*; HepG2 tox-2: 21µM*; TGFb CCL64 inh: 18µM*; TGFb COP inh: 23µM*

What do the screens show for `CC(=NNC(=S)N1CCCCC1)c1ccccn1`?
ATXN viability: inconclusive; TGFb inhibitor: 0.63µM*; GLP-1R agonist: -4%; GLP-1R inv ag: -84%; HepG2 tox-1: -70%; TGFb CAGA inh: 1.3µM*; HepG2 tox-2: inconclusive; TGFb CCL64 inh: 0.65µM*; TGFb COP inh: -7%

What do the screens show for `Cc1ccccc1-c1cc(C(=O)Nc2sc(C(=O)OC(C)C)c(C)c2C#N)c2ccccc2n1`?
ATXN viability: inconclusive; ATXN2 expr inh: inconclusive; TGFb inhibitor: 3.5µM*; GLP-1R agonist: -8%; GLP-1R inv ag: -9%; HepG2 tox-1: -35%; TGFb CAGA inh: 5.2µM*; HepG2 tox-2: 1.5µM*; TGFb CCL64 inh: 5.8µM*; TGFb COP inh: 55%

How did Cc1ccc(NC(=O)C(Nc2ccccc2)c2ccccc2)cc1 (stereo not drawn) do in these assays?
ATXN viability: inactive; ATXN2 expr inh: -15%; TGFb inhibitor: -10%; GLP-1R agonist: 6%; GLP-1R inv ag: -22%; HepG2 tox-1: -8%

How did NCc1ccccc1Sc1ccccc1CO do in these assays?
ATXN viability: inactive; ATXN2 expr inh: -4%; GLP-1R agonist: 8%

Results for O=C1C(NS(=O)(=O)c2cccs2)=C(N2CCN(Cc3ccccc3)CC2)C(=O)c2ccccc21 ?
ATXN viability: inactive; TGFb inhibitor: 8.9µM*; GLP-1R agonist: 0%; GLP-1R inv ag: inconclusive; HepG2 tox-1: 10µM*; TGFb CAGA inh: inconclusive; HepG2 tox-2: -24%; TGFb CCL64 inh: -10%; TGFb COP inh: 16%

Results for COC(=O)C1=C[C@@H](C(=O)OC)[C@@H]2C3=C(C(=O)C2(C)C)[C@H](C)n2c(=O)n(C)c(=O)n2[C@@H]3C1 ?
TGFb inhibitor: inconclusive; HepG2 tox-1: -27%

How did O=c1c2cn[nH]c2nc(SCc2ccccc2F)n1-c1ccc(Br)cc1 do in these assays?
ATXN viability: inactive; ATXN2 expr inh: -34%; TGFb inhibitor: 10µM*; GLP-1R agonist: 16%; GLP-1R inv ag: inconclusive; HepG2 tox-1: 16µM*; TGFb CAGA inh: inconclusive; HepG2 tox-2: inconclusive; TGFb CCL64 inh: inconclusive; TGFb COP inh: 77%

How did CC[C@]12c3[nH]c4ccc(Cl)cc4c3CCN1C(=O)[C@@H](CC(=O)NCC13CC4CC(CC(C4)C1)C3)C[C@@H]2C(=O)N1CCN(C(=O)c2ccco2)CC1 do in these assays?
ATXN viability: inconclusive; ATXN2 expr inh: 25µM*; TGFb inhibitor: 13µM*; GLP-1R agonist: -2%; GLP-1R inv ag: inconclusive; HepG2 tox-1: -2%; TGFb CAGA inh: 12µM*; HepG2 tox-2: inconclusive; TGFb CCL64 inh: inconclusive; TGFb COP inh: 67%

Results for Cc1cccc(CNc2ccc(C(CC(N)=O)NC(=O)Cc3cccc4ccccc34)cc2[N+](=O)[O-])c1 (stereo not drawn) ?
ATXN viability: inconclusive; ATXN2 expr inh: -30%; TGFb inhibitor: inconclusive; GLP-1R agonist: 8%; GLP-1R inv ag: inconclusive; HepG2 tox-1: -17%; TGFb CAGA inh: inconclusive; HepG2 tox-2: inconclusive; TGFb CCL64 inh: 1.6µM*; TGFb COP inh: -25%

Screening data: PubChem BioAssay, National Center for Advancing Translational Sciences (NCATS)
